# Compound activity (PubChem)
# The list is not random: actives were taken first. Their share in the collection is about 4.7%.
# SKKanGAS inh: SKKanGAS growth inhibition. actives 1.3% (n = 300,000). inhibition, % at 7.5 µM. S. pyogenes SKKanGAS, kanamycin growth, BacTiter-Glo, 6 h;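 active means mean replicate score, as percent of positive control median, at least 50; inconclusive means mean below 50 but one replicate at or above 50; inactive means mean and every replicate below 50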;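 further: strain carries kanamycin resistance gene driven by streptokinase promoter and grows in 40 µg/ml kanamycin; loss of luminescence reflects streptokinase promoter inhibition or plain growth inhibition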
# Calb FLC: C. albicans growth modulation with fluconazole; actives 0.57% (n = 300,000); C. albicans CaCi-2 (fluconazole-resistant clinical isolate) + fluconazole, Alamar Blue growth, 48 h; growth inhibition, % (no concentration beside the values);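 active means growth inhibition above about 58% in most replicates, limit read from the data, passing the limit was not always enough; inconclusive means exactly half the replicates above a set limit; inactive means most replicates below a set limit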;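 further: all wells also contain fluconazole at 8 µg/ml as a sub-toxic cotreatment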
# tim10-1 inh: inhibits growth of tim10-1 mutant yeast; AID 463190; S. cerevisiae tim10-1 ts strain growth, BacTiter-Glo, 24 h; actives 2.2% (n = 330,000); inhibition, % at 20 µM;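 active means inhibition of at least 40%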;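 further: mutant grown at 25 °C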
# tim23-1 inh: inhibits growth of tim23-1 mutant yeast; S. cerevisiae tim23-1 growth, BacTiter-Glo luminescence, 24 h; inhibition, % at 20 µM; actives 1.3% (n = 330,000); AID 463212;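 active means growth inhibition of the mutant yeast at or above 50%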;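 further: temperature-sensitive mutant grown at 25 °C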
# TIM10 inh: inhibits growth of TIM10 yeast strain; AID 463195; S. cerevisiae TIM10 strain growth, BacTiter-Glo luminescence, 24 h; actives 1.4% (n = 330,000); inhibition, % at 10 µM;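 active means inhibition of 40% or more at the single tested concentration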;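 further: wild-type TIM10 isogenic control strain grown at permissive 25 °C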
# PfHsp90 set2: growth inhibition of yeast expressing Plasmodium Hsp90 | AID 504621 | actives 0.32% (n = 310,000) | inhibition, % at 9.4 µM | S. cerevisiae expressing PfHsp90, BacTiter-Glo ATP, 48 h; yeast lacking PDR1 and PDR3 efflux regulators;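 active means every replicate shows inhibition above about 80%, whatever the replicate mean, limit read from the data; inconclusive means mean inhibition reaches the set limit but some replicate falls short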
# A number is an active result; . = inactive; ? = inconclusive; / = no result shown.
SMILES,SKKanGAS inh,Calb FLC,tim10-1 inh,tim23-1 inh,TIM10 inh,PfHsp90 set2
N#Cc1c(-c2ccco2)cc(C2CC2)nc1N,.,.,.,.,.,.
O=[N+]([O-])c1ccc(/C=N/Nc2nc(N3CCCCCC3)nc(N3CCCCCC3)n2)o1,75,.,.,.,.,/
Cc1nn(-c2ccccc2)c2sc(C(=O)N3CCc4ccccc4C3)cc12,55,.,/,/,/,.
CCOC(=O)c1ccccc1NC(=O)c1cccc([N+](=O)[O-])c1,.,107.6,.,.,.,.
O=C(Cc1cccc(C(F)(F)F)c1)N1CCCC1,.,.,.,.,.,.
CSc1ccc(/C=C/C(=O)Nc2ccccc2)cc1,/,119,.,.,.,.
CC(C)CN(C(=O)Cn1c(C(F)(F)F)nc2ccccc21)c1c(N)n(Cc2ccccc2)c(=O)[nH]c1=O,/,/,/,/,/,.
COCc1ccc(C(=O)NC2CCCc3c2cnn3-c2cc(C)cc(C)c2)s1 (stereo unspecified),.,.,.,.,.,.
Cc1cccc(NC(=O)c2nc[nH]c2C(=O)N[C@@H](Cc2ccccc2)C(=O)OC(C)(C)C)c1,98,.,.,.,.,.
CC1CCCC(C)N1c1nnc(NC(=O)c2cc(-c3ccc(Br)cc3)on2)s1 (stereo unspecified),51,.,.,.,.,.
CC1CCN(c2ccc3nnc(CCC(=O)N4CCN(c5ccc(F)cc5)CC4)n3n2)CC1,.,.,.,.,.,.
CCOC(=O)c1ccc(NC(=O)c2nc[nH]c2C(=O)N[C@@H](Cc2ccccc2)C(=O)OC(C)(C)C)cc1,56,.,.,.,.,.
Cc1ccc(S(=O)(=O)N(Cc2cccnc2)Cc2cc3ccccc3[nH]c2=O)cc1,.,.,.,.,.,.
CCCCCc1ccc(OCCCC[n+]2cccc(C)c2)c(CCCCC)c1,.,106,.,.,.,.
COCC(C)N1CCC(n2nccc2NC(=O)CCCc2ccccc2)CC1 (stereo unspecified),.,.,.,.,.,.
CC(C)(C)OC(=O)[C@H](Cc1ccccc1)NC(=O)c1[nH]cnc1C(=O)Nc1cccc(Cl)c1,72,.,.,.,.,.
CC(=O)C[C@H](O)CC(=O)[C@H]1OC(=O)CCCCCCCc2ccccc21,/,/,.,.,.,.
CCCCCCCCCc1nc2sc3c(c2c(=O)n1NC(=O)c1ccccc1[N+](=O)[O-])CC(C)(C)OC3,65,.,.,.,.,.
O=C1NC(=Nc2cccnc2)S/C1=C\c1cccc(F)c1,.,.,.,.,.,.
CC(C)CN1C(=S)SC(C)(C)C1n1oc(=O)n(-c2ccc(Cl)cc2)c1=O (stereo unspecified),71,.,.,.,.,/
Fc1ccc2nc(Nc3nc4cc5c(cc4s3)OCCO5)sc2c1,50,.,.,.,.,.
O=C(NC(=S)Nn1cnc2c(cnn2-c2ccccc2)c1=O)c1ccc(Oc2ccccc2)cc1,89,.,.,.,.,.
CC(C(=O)NC(C)(C)C)N(C(=O)CS(=O)CC(=O)Nc1ccc(F)cc1)C1CCCC1 (stereo unspecified),.,.,.,.,.,.
COc1cc2cnc(-c3ccccc3)c(-c3ccc(C(F)(F)F)cc3)c2cc1OC,/,/,.,.,.,.
O=C1N=C(N2CCCCC2)S/C1=C\c1ccncc1,.,.,.,.,.,.
SMILES,SKKanGAS inh,Calb FLC,tim10-1 inh,tim23-1 inh,TIM10 inh,PfHsp90 set2
CCOC(=O)c1nc(Nc2ccc(OC)cc2)c2ccccc2n1,.,.,.,.,.,.
CCNC(=O)N(C)C[C@H]1N[C@@](CC)(C(=O)OC)[C@H]2C(=O)N(Cc3ccccc3)C(=O)[C@@H]12,/,/,.,.,.,.
O=S(=O)(/C=C/c1ccccc1)NC1CCCCCCC1,.,.,.,.,.,88
CC1CCN(C2CC(=O)N(c3ccccc3)C2=O)CC1 (stereo unspecified),.,.,.,.,.,.
Brc1cc2c(cc1C1Nc3ccccc3C3C=CCC31)OCO2 (stereo unspecified),64,.,.,.,.,.
O=C(NC(=S)NNC(=O)c1ccccc1O)c1ccco1,65,.,/,/,/,.
CC1=NN(C(N)=S)C(=O)C1N=Nc1cccc2ccccc12 (stereo unspecified),.,108,/,/,/,/
O=C(COc1ccc(Cl)cc1Cl)Nc1ccc(CN2CCOCC2)cc1,103,.,.,.,.,.
O=C(/C=C/c1ccccc1Cl)N(c1ccccn1)C1CCCCC1,.,.,.,.,.,.
Cc1ccc2nc(NC(=O)COC(=O)c3ccco3)sc2c1,.,.,.,.,.,/
CC(C)Cc1csc(NC(=O)c2ccc(Br)cc2)c1C(=O)O,69.7,.,.,.,.,.
COCCC(=O)N1CCC(Oc2ccc(C(=O)NCCn3cccn3)cc2)CC1,.,.,.,.,.,.
CC(C)(C)OC(=O)[C@H](Cc1ccccc1)NC(=O)c1nc[nH]c1C(=O)N[C@@H](Cc1ccccc1)C(=O)OC(C)(C)C,70,.,.,.,.,.
CC(C)(C)OC(=O)[C@H](Cc1ccccc1)NC(=O)c1[nH]cnc1C(=O)Nc1ccc(Cl)cc1,91,.,.,.,.,.
COc1ccc(C(=O)NNC(=O)c2cccs2)cc1S(=O)(=O)N1CCOCC1,/,/,.,.,.,.
CCCCN1CC(COC)Oc2cccc(F)c2S1(=O)=O (stereo unspecified),/,/,/,/,/,.
O=C(NNC(=O)c1cccc(S(=O)(=O)N2CCCCC2)c1)c1ccccc1,/,/,.,.,.,/
COc1ccc2nc(Nc3nc(C)c(C(C)=O)s3)sc2c1,56,.,.,.,.,.
O=C(CCNC(=O)c1ccc(Cl)cc1)NCc1ccco1,/,/,.,.,.,.
Nc1nsc2ccccc12,.,87,.,.,.,.
CC1CCc2nc(NC(=O)Cc3cccs3)sc2C1 (stereo unspecified),.,.,.,.,.,.
O=C(NC(=S)N1CCN(c2nc(-c3ccccc3)cs2)CC1)c1cncc(Br)c1,77,.,.,.,.,.
CC(C)CNC(=O)c1c2c(nc3ccccc13)-c1ccccc1CC2,.,.,.,.,.,/
COc1cc(/C=C/c2ccc3cccc(OC)c3n2)c(OC(C)=O)c([N+](=O)[O-])c1,.,.,.,.,.,.
Cc1c([C@H]2[C@@H](CC#N)C2(C)C)c2ccccc2n1C,.,.,.,.,.,.
Cc1ccc(NC(=O)c2ccc([N+](=O)[O-])o2)cc1C,.,117,.,.,.,.
